Experimental findings from PubChem BioAssay (NCATS) are described below.

In assay [1] the target is Lysosomal acid glucosylceramidase (Homo sapiens) (UniProt P04062). Nature of the assay: Glucocerebrosidase-p2 (AID 348; in the data active = potency below about 10 µM; also: potency is read from the fitted curve at half-maximal effect). The following applies: purified GBA, blue fluorogenic substrate, 40 min. The gist of the method: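 Normal human glucocerebrosidase (0.2 nM) with blue fluorogenic substrate (80 uM final) in citrate/phosphate pH 5.9 with 10mM sodium taurocholate, 0.01% tween-20; 40 min RT, NaOH/glycine stop; fluorescence Ex 365/Em 440; AC50 from a titration from 0.6 nM upwards.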

Assay [2] is described as follows: AP1 Signaling Pathway (AID 357). Also: % is scaled to controls: 0 for no effect and ±100 for the full control effect. The following applies: ME-180 AP-1-bla reporter, EGF-induced, beta-lactamase ratio, 5 h; at 7.69 µM (top of the series) unless noted. Summed up: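 ME-180 cells with beta-lactamase reporter under AP-1 response element, stimulated with EC50 EGF; compounds tested in titration series, 5 h at 37 °C. CCF4 substrate added 2.5 h at room temperature; 460/530 nm emission ratio gave %activity and AC50.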

Assay [3] addresses Cytochrome P450 1A2 (Homo sapiens) (UniProt P05177). The experiment in a line: p450-cyp1a2 (AID 410; calls by dose curve; also: potency is read from the fitted curve at half-maximal effect;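 as to activity change, negative = inhibition: -100% = full effect of reference inhibitor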). The following applies: recombinant CYP1A2, luciferin-ME demethylation, luminescence; series mostly up to 57 µM. The gist of the method: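 O-Demethylation of luciferin 6' methyl ether by human CYP1A2 is monitored as luciferase luminescence. Substrate sits at Km (100uM); enzyme is 20nM. Values are scaled to 57 uM furafylline as maximal inhibition.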

Assay [4] in a line: NFAT Signaling Pathway (AID 444).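 Also: carbachol stimulus at about its EC50 of 1 µM final; % is scaled to controls: 0 for no effect and ±100 for the full control effect.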 The note with it: Jurkat NFAT-bla M1, carbachol, beta-lactamase ratio, 5 h; at 7.69 µM (top of the series) unless noted. The gist of the method: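 Jurkat cells carrying an NFAT-driven β-lactamase reporter and co-transfected muscarinic M1 receptor were treated with compound plus carbachol (1 uM final, an EC50 level) for 5 h at 37 °C. CCF4 loading followed for 1 h at RT; 460/530 nm ratio gave %activity.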

Assay [5] can be described thus: Stat Signaling Pathway (AID 446).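 Also: ME-180 cervical cancer cells given 40 pM IL-6 alongside compound; SIE-controlled beta-lactamase reporter measured as 460/530 nm FRET emission ratio; % is scaled to controls: 0 for no effect and ±100 for the full control effect.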 The following applies: ME-180 SIE beta-lactamase reporter, IL-6 stimulated, 5 h; at 7.69 µM (top of the series) unless noted. Summed up:
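Normalization used AC90 stimulation (300 pM IL-6) and AC90 inhibition (125 nM pan-JAK inhibitor at 40 pM IL-6). The underlying signal is SIE-driven beta-lactamase in ME-180 cells after 5 h IL-6 exposure with compound.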

In assay [6] the target is Glucocorticoid receptor (Homo sapiens) (UniProt P04150). Nature of the assay: GR-EFC Redistribution (AID 451; calls by dose curve; also: potency is read from the fitted curve at half-maximal effect). The note with it: CHO-K1 GR-EFC translocation, beta-gal luminescence, 2 h. The gist of the method:
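CHO-K1 cells stably expressing nuclear-localized β-gal enzyme acceptor and GR fused C-terminally to the enzyme donor fragment; ligand-driven nuclear translocation restores β-gal by complementation. Compounds titrated up to 46 uM final, 2 h at 37 °C; luminescence read.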

In assay [7] the target is Mitogen-activated protein kinase 10 (Mus musculus) (UniProt Q61831). The experiment in a line: JNK3 AlphaScreen Assay (AID 530).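 Also: kinase came from lysate of stimulated human HepG2 cells; % is scaled to controls: 0 for no effect and ±100 for the full control effect.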 The following applies: JNK3 lysate, c-Jun phosphorylation; series mostly up to 57.1 µM. The gist of the method: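 Phosphorylation of biotinylated GST-cJun(1-79) at Ser73 is measured by AlphaScreen proximity luminescence. Enzyme is JNK3 in HepG2 lysates activated with interleukin-1beta and tumor necrosis factor alpha; ATP is 10 uM final.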

Assay [8] concerns the target 3',5'-cyclic-AMP phosphodiesterase 4B (Homo sapiens) (UniProt Q07343). The experiment in a line: qHTS Assay for Inhibitors of PDE-IV (AID 607; active = well fitted activation curve with a large enough effect in the main read-out, with a control signal flat, not every such curve was filed as active; also: % of control where 0% means no effect). The following applies: HEK293 ACTOne CNG channel cells, membrane potential fluorescence; series mostly up to 22.9 µM. The gist of the method:
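HEK293 ACTOne cells with CNG channel (1000/well), endogenous PDE4; membrane potential dye, compounds up to 22.9 uM final. Fluorescence Ex 535/Em 590; RO 20-1724 (100 uM final) as reference.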
In general terms: Quantitative high-throughput screening tests each substance at several concentrations.

In assay [9] the target is Cytochrome P450 3A4 (Homo sapiens) (UniProt P08684). The experiment in a line: qHTS Assay for Inhibitors and Substrates of Cytochrome P450 3A4 (AID 884; active = well fitted curve in the direction sought with a large enough effect; an effect the other way counts as inactive or inconclusive; also: % is scaled to controls: 0 for no effect and ±100 for the full control effect; nearly all actives have a fitted effect of over 50% in size). The following applies: recombinant CYP3A4, Luciferin-PPXE luminescence; series mostly up to 57.1 µM. The gist of the method:
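Luminescent readout of luciferin produced by CYP3A4 (20 nM) dealkylation of Luciferin-PPXE, 25 uM (its KM). NADPH-driven reaction ran 60 min at RT after 10 min compound preincubation; data scaled to 57 uM ketoconazole as 100% inhibition.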

Assay [10] shares this target. Nature of the assay: qHTS Assay for Activators of Cytochrome P450 3A4 (AID 885; active = well fitted curve in the direction sought with a large enough effect; an effect the other way counts as inactive or inconclusive; also: nearly all actives have a fitted effect of over 65% in size; also: potency is read from the fitted curve at half-maximal effect). The following applies: recombinant CYP3A4, Luciferin-PPXE luminescence, 60 min; series mostly up to 57.1 µM. Summed up: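 Human CYP3A4 dealkylates Luciferin-PPXE to luciferin, which luciferase detection converts to light. Substrate was at its KM (25uM), buffer 200mM KPO4, reaction 60 min at RT.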

Assay [11] in a line: qHTS Assay for Identification of Small Molecule Agonists for Hypoxia Response Element Signaling Pathway (AID 914; active = well fitted activation curve with a large enough effect in the signal ratio, with a control signal flat, not every such curve was filed as active; the % refers to the signal ratio; also: % of control where 0% means no effect). The following applies: ME-180 (cervical carcinoma) HRE-bla reporter, beta-lactamase ratio, CoCl2, 17 h; activation: stronger effect = higher value. The gist of the method:
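A beta-lactamase reporter under hypoxia response element control in ME-180 cells served as the system. Compound titrations plus EC50 CoCl2 ran 17 h at 37 degrees Celsius; AC50 values were fitted from %Activity.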

A short description of assay [12]: Primary qHTS for small molecule stabilizers of the endoplasmic reticulum resident proteome: Secreted ER Calcium Modulated Protein (SERCaMP) assay (AID 1508630; active = well fitted curve in the direction sought with a large enough effect; an effect the other way counts as inactive or inconclusive; also: % is scaled to controls: 0 for no effect and ±100 for the full control effect). The note with it: SH-SY5Y GLuc-SERCaMP (Gaussia luciferase released on ER calcium loss) secretion, thapsigargin, luminescence; series mostly up to 38.4 µM. Summed up:
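The SH-SY5Y reporter protocol was run at 3 concentrations up to 38.3 uM (primary) or 11 concentrations (follow-up): 16 h compound, 100 nM thapsigargin for 4 h, then extracellular luciferase luminescence.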

A number with no mark means an inactive call. Results filed as inconclusive are left out. The source made the active and inactive calls. Unless noted, calls follow the shape of the dose curve; as a rule, active = well fitted curve in either direction with a large enough effect (not every such curve was filed as active); inconclusive = small, poorly fitted or top-dose-only effect, or another doubt; inactive = flat fitted curve, though single readings scatter. Bounds are passed on as bounds.

Sequence of Lysosomal acid glucosylceramidase (Homo sapiens) (P04062 whole entry, looked up): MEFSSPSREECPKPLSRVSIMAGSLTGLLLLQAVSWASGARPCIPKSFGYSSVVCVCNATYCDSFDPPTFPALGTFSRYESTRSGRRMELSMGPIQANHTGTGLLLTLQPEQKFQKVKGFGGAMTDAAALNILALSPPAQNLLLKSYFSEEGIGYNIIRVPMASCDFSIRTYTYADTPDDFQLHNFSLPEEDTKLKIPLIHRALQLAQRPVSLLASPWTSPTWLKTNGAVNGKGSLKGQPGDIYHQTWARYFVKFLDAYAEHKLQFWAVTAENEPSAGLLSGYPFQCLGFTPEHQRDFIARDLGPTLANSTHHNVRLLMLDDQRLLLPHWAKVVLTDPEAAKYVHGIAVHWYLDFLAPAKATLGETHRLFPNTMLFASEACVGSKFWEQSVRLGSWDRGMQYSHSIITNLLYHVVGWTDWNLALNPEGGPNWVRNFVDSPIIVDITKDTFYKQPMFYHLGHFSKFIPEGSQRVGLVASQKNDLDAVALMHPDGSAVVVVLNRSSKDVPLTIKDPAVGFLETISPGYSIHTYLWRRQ
Sequence of 3',5'-cyclic-AMP phosphodiesterase 4B (Homo sapiens) (Q07343 whole entry, looked up): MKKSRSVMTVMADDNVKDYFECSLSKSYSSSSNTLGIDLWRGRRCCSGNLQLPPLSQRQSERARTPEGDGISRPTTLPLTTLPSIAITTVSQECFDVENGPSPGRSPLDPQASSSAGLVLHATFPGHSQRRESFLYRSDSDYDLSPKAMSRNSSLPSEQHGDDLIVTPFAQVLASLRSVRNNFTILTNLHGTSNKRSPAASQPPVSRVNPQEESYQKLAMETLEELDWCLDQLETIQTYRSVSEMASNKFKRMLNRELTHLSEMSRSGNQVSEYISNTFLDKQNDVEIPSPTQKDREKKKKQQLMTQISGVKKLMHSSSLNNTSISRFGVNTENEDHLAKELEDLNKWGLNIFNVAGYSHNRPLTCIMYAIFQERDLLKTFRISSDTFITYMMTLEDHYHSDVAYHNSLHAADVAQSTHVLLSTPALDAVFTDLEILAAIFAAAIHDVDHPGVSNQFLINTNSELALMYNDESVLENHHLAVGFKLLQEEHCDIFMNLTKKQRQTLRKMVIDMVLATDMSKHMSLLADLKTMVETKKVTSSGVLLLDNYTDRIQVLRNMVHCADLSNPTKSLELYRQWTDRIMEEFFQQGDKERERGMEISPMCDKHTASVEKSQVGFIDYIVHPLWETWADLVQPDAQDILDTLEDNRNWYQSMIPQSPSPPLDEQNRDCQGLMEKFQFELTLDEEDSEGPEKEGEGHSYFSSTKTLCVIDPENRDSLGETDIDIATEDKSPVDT
Sequence of Cytochrome P450 1A2 (Homo sapiens) (P05177 whole entry, looked up): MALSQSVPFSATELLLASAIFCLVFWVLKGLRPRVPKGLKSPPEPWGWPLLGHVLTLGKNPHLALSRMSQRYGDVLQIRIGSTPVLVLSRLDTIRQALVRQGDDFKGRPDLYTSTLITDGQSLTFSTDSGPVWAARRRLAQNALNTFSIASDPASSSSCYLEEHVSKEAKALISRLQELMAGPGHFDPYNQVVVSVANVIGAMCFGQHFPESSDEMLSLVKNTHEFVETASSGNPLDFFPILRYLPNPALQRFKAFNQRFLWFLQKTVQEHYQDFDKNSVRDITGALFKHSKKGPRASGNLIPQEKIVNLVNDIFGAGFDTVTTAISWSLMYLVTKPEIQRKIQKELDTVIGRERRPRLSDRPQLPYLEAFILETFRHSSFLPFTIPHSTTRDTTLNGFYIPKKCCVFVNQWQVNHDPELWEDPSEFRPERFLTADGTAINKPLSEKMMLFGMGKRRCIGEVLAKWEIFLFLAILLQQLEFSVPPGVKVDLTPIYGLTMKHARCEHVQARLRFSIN
Sequence of Glucocorticoid receptor (Homo sapiens) (P04150 whole entry, looked up, the tested form may be a part): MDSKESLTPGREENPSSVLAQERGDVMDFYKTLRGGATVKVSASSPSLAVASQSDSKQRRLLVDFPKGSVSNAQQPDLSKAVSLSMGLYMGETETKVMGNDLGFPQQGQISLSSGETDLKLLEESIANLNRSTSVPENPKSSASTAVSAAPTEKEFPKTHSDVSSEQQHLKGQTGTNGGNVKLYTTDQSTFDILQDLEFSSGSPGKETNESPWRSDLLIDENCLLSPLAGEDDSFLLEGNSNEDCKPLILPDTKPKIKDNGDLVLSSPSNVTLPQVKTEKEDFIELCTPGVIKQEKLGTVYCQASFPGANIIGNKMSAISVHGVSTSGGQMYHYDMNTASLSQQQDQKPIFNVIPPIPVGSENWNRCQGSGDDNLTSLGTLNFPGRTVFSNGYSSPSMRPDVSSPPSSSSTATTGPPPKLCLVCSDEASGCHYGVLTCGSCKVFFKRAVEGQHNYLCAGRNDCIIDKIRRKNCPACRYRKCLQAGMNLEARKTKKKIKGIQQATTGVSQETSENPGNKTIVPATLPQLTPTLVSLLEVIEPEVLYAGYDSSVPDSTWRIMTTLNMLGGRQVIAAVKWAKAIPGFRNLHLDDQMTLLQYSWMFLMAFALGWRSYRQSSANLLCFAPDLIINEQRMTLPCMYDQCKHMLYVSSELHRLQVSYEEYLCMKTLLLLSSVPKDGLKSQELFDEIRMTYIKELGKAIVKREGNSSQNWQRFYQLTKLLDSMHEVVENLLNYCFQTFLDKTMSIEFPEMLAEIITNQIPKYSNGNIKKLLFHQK
Sequence of Cytochrome P450 3A4 (Homo sapiens) (P08684 whole entry, looked up): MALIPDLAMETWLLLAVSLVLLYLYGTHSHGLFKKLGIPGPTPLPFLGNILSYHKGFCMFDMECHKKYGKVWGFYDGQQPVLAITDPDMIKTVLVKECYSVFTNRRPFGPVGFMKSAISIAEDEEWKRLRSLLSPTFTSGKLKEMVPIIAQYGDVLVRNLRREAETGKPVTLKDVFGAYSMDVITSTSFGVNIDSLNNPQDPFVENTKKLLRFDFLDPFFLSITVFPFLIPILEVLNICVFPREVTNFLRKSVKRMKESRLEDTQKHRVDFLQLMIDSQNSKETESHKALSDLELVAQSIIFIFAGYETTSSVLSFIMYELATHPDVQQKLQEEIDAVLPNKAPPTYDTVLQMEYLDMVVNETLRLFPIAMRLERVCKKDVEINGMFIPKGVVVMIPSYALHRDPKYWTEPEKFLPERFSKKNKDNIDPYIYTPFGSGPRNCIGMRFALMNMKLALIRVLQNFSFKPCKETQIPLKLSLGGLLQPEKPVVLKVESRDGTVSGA

As for `O=C(Nc1ccccc1)N1CCC2(CC1)CCN(C(=O)c1cccc(F)c1)CC2`, the Potency in assay [1] is above 11.4 µM; in assay [3], 10 µM (active); in assay [6] it was above 46 µM; in [10] it was 12.6 µM (active). The results for the activity change, negative = inhibition in assay [2] and in assay [4] were 2.8% and 14.6%, respectively. The activity, negative = inhibition in [5] was -12.9%. In addition, the Potency result in [7], in assay [8] and in assay [9] was “inactive” in each case. In [11], the activation is -13.7%. Further, the result in [12] was inactive.
`CS(=O)(=O)N1CCC2(CC1)CN(c1ncccn1)C2`: the results for the Potency in assay [1] and in assay [6] were above 11.4 µM and above 46 µM, respectively. Moreover, the activity change, negative = inhibition was -16% in assay [2] and -5.62% in [4]. For the same molecule, the Potency result in assay [3], in assay [7], in assay [8] and in assay [10] was “inactive” each time. In addition, the activity, negative = inhibition in [5] was 6.56%. Moreover, the result in assay [12] was inactive.
Turning to `COc1ccc(NC(=O)N2CCCC3(CCN(C(=O)c4cccn4C)CC3)C2)cc1`, the Potency in assay [1] is above 11.4 µM; in assay [3], 25.1 µM (active); in [6], above 46 µM. For the same molecule, the activity change, negative = inhibition in assay [2] was -2.59%; in assay [4] it was -20.9%. The activity, negative = inhibition in [5] is -3.06%. Also, the Potency entry in assay [7], in assay [8] and in [10] was “inactive” throughout. Moreover, in [12], the outcome was inactive.
Consider `COc1ccc(NC(=O)N2CCC3(CC2)CCN(C(=O)c2ccncc2)CC3)cc1`, for which the figures for the Potency in assay [1], in assay [3] and in [6] were above 11.4 µM, 25.1 µM (active) and above 46 µM, respectively. In addition, the activity change, negative = inhibition in [2] was -0.635%; in assay [4], 3.85%. Besides, in assay [5], the activity, negative = inhibition was 4.58%. For the same molecule, the Potency entry in assay [7], in [8] and in assay [10] was “inactive” each time. For the same molecule, the outcome in assay [12] was inactive.
For `O=S(=O)(c1ccccc1)N1CCC[C@@]2(CCN(c3cccc(-c4ccccc4)c3)C2)C1`, the Potency in assay [1] is above 11.4 µM; in [3], 15.8 µM (active); in assay [6], above 46 µM. The results for the activity change, negative = inhibition in [2] and in assay [4] were -23.9% and -13.7%, respectively. Besides, in [5], the activity, negative = inhibition was -8.6%. The Potency result in assay [7], in assay [8] and in assay [10] was “inactive” each time. The outcome in assay [12] was inactive.
For `COC(=O)N1CCC2(CCCN(C(c3ccccc3)c3ccccc3)C2)CC1`, the Potency in assay [1] was above 11.4 µM; in assay [3], 15.8 µM (active); in [6] it was above 46 µM. Also, the activity change, negative = inhibition in [2] was 11.9%; in [4], -16.3%. Also, the activity, negative = inhibition in assay [5] was 13.3%. In addition, the Potency result in assay [7], in assay [8] and in [10] was “inactive” throughout. The outcome in assay [12] was inactive.
For `COc1ccc(NC(=O)N2CCCC3(CCN(C(=O)c4ccco4)CC3)C2)cc1`, the Potency was above 11.4 µM in [1] and above 46 µM in [6]. The activity change, negative = inhibition was -17.6% in assay [2] and 7.9% in assay [4]. The Potency entry in assay [3], in assay [7], in assay [8] and in [10] was “inactive” each time. Moreover, the activity, negative = inhibition in [5] is -11.8%. For the same molecule, the result in assay [12] was inactive.
Take `COc1ccc(C(=O)N2CCC3(CC2)CCN(c2ncccn2)CC3)cc1`: the Potency is above 11.4 µM in assay [1], above 46 µM in [6] and 5.01 µM (active) in assay [10]. The activity change, negative = inhibition in assay [2] is 3.18%; in [4], 0.535%. The Potency entry in assay [3], in [7], in assay [8] and in [9] was “inactive” throughout. Also, the activity, negative = inhibition in [5] was 4.32%. In addition, the outcome in assay [12] was inactive.
With `COc1ccc(C(=O)N2CCC[C@@]3(CCN(C(=O)Nc4cccc(C#N)c4)C3)C2)cc1`, the Potency is above 11.4 µM in assay [1] and above 46 µM in assay [6]. The activity change, negative = inhibition was -11.5% in assay [2] and 16.6% in assay [4]. Further, the Potency result in assay [3], in assay [7], in [8] and in assay [10] was “inactive” in each case. Also, the activity, negative = inhibition in assay [5] was 1.52%. Moreover, the result in [12] was inactive.
For `O=C(c1ccco1)N1CCC2(CCCN(c3ccccc3)C2)CC1`, the Potency in assay [1] is above 11.4 µM; in [6], above 46 µM. In addition, the activity change, negative = inhibition is -6.34% in [2] and -15.1% in [4]. Also, the Potency result in [3], in assay [7], in [8] and in [10] was “inactive” each time. Moreover, the activity, negative = inhibition in [5] was -2.43%. Also, the result in [12] was inactive.
Consider `O=C(c1ccco1)N1CCC2(CC1)CCN(c1ccc(-c3ccccc3)cc1)CC2`, for which the Potency was above 11.4 µM in assay [1] and above 46 µM in assay [6]. Besides, the values for the activity change, negative = inhibition in [2] and in assay [4] were -1.18% and 17.6%, respectively. In addition, the Potency entry in [3], in assay [7], in assay [8] and in [9] was “inactive” each time. In assay [5], the activity, negative = inhibition was -2.58%. The result in assay [12] was inactive.
Take `O=C(Nc1ccccc1)N1CCCC2(CCN(C(=O)c3cnccn3)CC2)C1`: the Potency in assay [1] is above 11.4 µM; in [6], above 46 µM. The activity change, negative = inhibition in assay [2] is 4.4%; in assay [4], 15.7%. Also, the Potency result in assay [3], in assay [7], in assay [8] and in [10] was “inactive” throughout. Also, in assay [5], the activity, negative = inhibition is 2.67%. The outcome in assay [12] was inactive.
`O=C(Nc1cccc(F)c1)N1CC[C@@]2(CCCN(S(=O)(=O)c3ccccc3)C2)C1`: the Potency in assay [1] is above 11.4 µM; in assay [3] it was 15.8 µM (active); in [6], above 46 µM. In addition, the activity change, negative = inhibition in assay [2] is -21%; in assay [4], 7.62%. In assay [5], the activity, negative = inhibition is -7.95%. Also, the Potency entry in [7], in assay [8] and in [10] was “inactive” each time. Moreover, the result in assay [12] was inactive.
With `CC(C)NC(=O)N1CCCC2(CCN(C(=O)c3cccn3C)CC2)C1`, the Potency in assay [1] was above 11.4 µM; in [6], above 46 µM. Moreover, the activity change, negative = inhibition in assay [2] was 4.84%; in [4], -17.7%. The Potency entry in [3], in assay [7], in assay [8] and in assay [10] was “inactive” throughout. The activity, negative = inhibition in assay [5] is 14.5%. Besides, in assay [12], the outcome was inactive.
Consider `COc1ccc(NC(=O)N2CC3(CCN(C(=O)c4ccncc4)CC3)C2)cc1`, for which the Potency in assay [1] was above 11.4 µM; in assay [6], above 46 µM. Moreover, the activity change, negative = inhibition is 0.578% in [2] and 10.9% in assay [4]. Moreover, the Potency result in [3], in assay [7], in assay [8] and in assay [10] was “inactive” in each case. Moreover, the activity, negative = inhibition in assay [5] was 6.73%. Moreover, the outcome in [12] was inactive.
